Drawing on PubChem BioAssay (NCI), this text covers growth for 9 compounds.

This is part of a sample that, as a whole, favours compounds with a hit. Of some 83,000 tested, about 20% had one in any assay.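 A percent growth of 40 corresponds to 60% growth inhibition; 0 means no net growth; -100 means all cells died. Active threshold: below 10.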 A number with no mark means an inactive call. Calls of active or inactive are those of the source.

Test in all cases: NCI-60 one-dose screen, 48 h (100 = growth as untreated, 0 = no growth, -100 = all killed)
Conditions in all cases: 10 µM unless noted

Assay [1] has as its system HCT-15 colon.
Assay [2] has as its system HT29 colon.
Assay [3] has as its system SNB-75 CNS.
Assay [4] relates to SNB-19 CNS.
The test system of assay [5] is U251 CNS.
The subject of assay [6] is SK-MEL-5 melanoma.
Assay [7] relates to UACC-62 melanoma.
In assay [8] the test system is LOX IMVI melanoma.
For assay [9], the system named is SK-MEL-28 melanoma.
Assay [10] concerns SK-MEL-2 melanoma.
For assay [11], the system named is EKVX NSCLC.
For assay [12], the system named is SN12C renal.
The test system of assay [13] is UO-31 renal.
The test system of assay [14] is TK-10 renal.
Assay [15] has as its system ACHN renal.
In assay [16] the test system is CAKI-1 renal.
In assay [17] the test system is A498 renal.
Assay [18] deals with CCRF-CEM leukemia.
The subject of assay [19] is MOLT-4 leukemia.
In assay [20] the test system is PC-3 prostate.

Regarding `O=C1C=CC(=Nc2cc(Br)c(O)c(Br)c2)C=C1`, the growth in [1] was 65.1%; in assay [2], 62%; in assay [3], 68.3%; in assay [4], 96.8%; in assay [5] it was 43.7%; in assay [6] it was 87.4%. Moreover, the growth is 67.6% in assay [7]; 48.6% in [8]; 75.1% in [9]; 65.2% in assay [10]; 90.7% in [11]; 78.7% in assay [12]. Besides, the growth is 56.3% in assay [13]; 93.8% in assay [14]; 68.4% in [15]; 82.8% in assay [16]; 97.2% in assay [17]; 7.46% (active) in [18]. Moreover, the growth in [19] was -28.9% (active).
As to `COc1ccc(-c2cc(-c3ccc(Nc4nc(Nc5ccccc5)nc(Nc5ccc(Cl)cc5)n4)cc3)nc(N)c2C#N)cc1`, the growth in [1] was -33.6% (active); in assay [2] it was 6.85% (active); in [3], 26.7%; in [4] it was 71.9%; in assay [5], -57.9% (active); in assay [6] it was -21.8% (active). The growth was 22.8% in assay [7]; -97.3% (active) in assay [8]; -72.9% (active) in [9]; -33% (active) in assay [10]; 18.7% in assay [11]; 25.7% in [12]. For the same compound, the growth in assay [13] was -71.5% (active); in assay [14], -86.6% (active); in [15] it was -82.2% (active); in assay [16], -20.4% (active); in assay [18], 3.41% (active); in assay [19], 2.08% (active).
With `NC(=Nc1ccc(N)cc1)C(N)=Nc1ccc(N)cc1`, the growth in assay [1] was 98.5%; in assay [2], 113%; in assay [3], 91.8%; in assay [4], 102%; in assay [5] it was 101%; in assay [6] it was 98.7%. Further, the growth in assay [7] was 104%; in assay [8], 97.2%; in assay [9], 117%; in [10], -7.4% (active); in assay [11], 107%; in assay [12] it was 104%. The growth in [13] was 92.9%; in [14], 87.3%; in assay [15], 93.4%; in assay [17], 91.3%; in assay [19], 124%.
Turning to `Cc1ccc(O)c(C(=O)c2ccccc2Cl)c1`, the growth in [1] is 99.5%; in assay [2], 108%; in assay [3] it was 79.3%; in assay [4], 109%; in [5], 98.5%; in [6], 97.6%. Moreover, the growth in assay [7] was 101%; in assay [8], 101%; in [9], 105%; in assay [10], 112%; in assay [11] it was 87.7%; in assay [12], 103%. The growth in assay [13] is 79.7%; in assay [14], 98.4%; in assay [15], 94.8%; in [16], 84.2%; in assay [18], 115%; in assay [19] it was 94.8%.
Regarding `Cn1ccnc1C(=O)/C=C/c1ccc(C(=O)Nc2ccc(S(F)(F)(F)(F)F)cc2)cc1`, the growth in assay [1] is 3.65% (active); in [2], 12%; in [3] it was 12.2%; in assay [4] it was 9.4% (active); in assay [5], -6.93% (active); in [20], 17.4%. Further, the growth in assay [7] is 53.5%; in assay [8] it was -79.5% (active); in assay [9] it was 79.5%; in [10], 62.7%; in assay [11] it was 26.3%; in [12] it was 7.07% (active). Besides, the growth in assay [13] was 28.5%; in [14], 48.8%; in assay [15], 42.5%; in assay [16] it was 23.9%; in assay [17], 38.4%; in assay [18], 3.4% (active). Moreover, in assay [19], the growth was -5.05% (active).
For `C=C1C(=O)O[C@H]2[C@H]1CC/C(COC(=O)/C=C\C(=O)NCc1ccc(Cn3c(=O)sn(-c4ccc(OC)cc4)c3=O)cc1)=C\CC[C@@]1(C)O[C@@H]21`, the growth in assay [1] is -58.1% (active); in assay [2], -22.9% (active); in assay [3], -57.8% (active); in [4], 7.17% (active); in [5], -60.3% (active); in [20] it was -58% (active). Also, the growth in [8] is -88.6% (active); in assay [9] it was -92% (active); in assay [10] it was -54.2% (active); in assay [11] it was -82.9% (active); in assay [12], -96.4% (active); in assay [13] it was -100% (active). In addition, the growth in assay [15] was -98.8% (active); in [16], -66.1% (active); in assay [17], 7.18% (active); in assay [18] it was -11.4% (active); in [19] it was -26.4% (active).
`OC(COc1cccc2ccccc12)CN1CCN(c2ccccc2)CC1` (stereo unspecified): the growth in assay [1] was 99.6%; in assay [2], 94%; in [3], 81.8%; in assay [4] it was 97.4%; in [5], 95.7%; in assay [6], 90.4%. Also, the growth was 98.2% in [7]; 92.1% in assay [8]; 105% in assay [9]; 103% in assay [11]; 98.7% in [12]; 82.2% in assay [13]. The growth is 104% in assay [14]; 104% in assay [15]; 47% in [16]; 95.5% in assay [17]; 107% in [19].
With `CN(C)CCn1cc(-c2ccc3c(Nc4ccc(CC(=O)Nc5cccc(F)c5)cc4)ncnc3c2)cn1`, the growth in [1] was 22.1% [30 µM]; in assay [2] it was -40.7% [30 µM] (active); in [3], -87% [30 µM] (active); in assay [4], -60% [30 µM] (active); in assay [5], -52.4% [30 µM] (active); in assay [20] it was -25.2% [30 µM] (active). Moreover, the growth was -81.6% [30 µM] (active) in assay [7]; -50.2% [30 µM] (active) in assay [8]; -89.6% [30 µM] (active) in assay [9]; 37.2% [30 µM] in assay [10]; -34.7% [30 µM] (active) in assay [11]; -91.4% [30 µM] (active) in assay [12]. Further, the growth in assay [13] is -60% [30 µM] (active); in [14] it was -58.5% [30 µM] (active); in assay [15], -51.7% [30 µM] (active); in [16], -15.8% [30 µM] (active); in [17] it was 59.5% [30 µM]; in [18], -19.3% [30 µM] (active). Also, in [19], the growth was -30.6% [30 µM] (active).
`CN(C)CCC(O)(Cc1ccccc1)c1ccccc1` (stereo unspecified): the growth in assay [1] is 108%; in assay [2], 103%; in assay [3], 102%; in assay [4], 112%; in assay [20] it was 92.9%; in [6], 108%. In addition, the growth in assay [8] is 99.2%; in assay [9], 112%; in assay [10], 100%; in assay [11] it was 99.5%; in assay [13] it was 87.8%; in assay [14], 93.8%. In addition, the growth is 101% in [15]; 83.6% in assay [16]; 185% in [17]; 112% in [18]; 102% in assay [19].
